According to PubChem BioAssay (Tox21):
Results filed as inconclusive are left out. The source made the active and inactive calls. Calls follow the shape of the dose curve; as a rule, active = well fitted curve in the direction sought with a large enough effect in the repeat runs; inconclusive = weak or mixed curves; inactive = no such curve, though single readings can be large; an effect the other way counts as inactive or inconclusive. Where a SMILES comes first, the peptide text is derived from it. [ ]: non-standard residue; d: D form. pGlu = O=C1CC[C@@H](C(=O)O)N1

Tests used:
[1] = qHTS RealTime-Glo MT Cell Viability Assay in HEK293 cells - 16 hour (AID 1224872); also: top concentration of the series differs between compounds; nearly all actives have a fitted effect of over 50% in size
How it was run: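 Cells + reagent dispensed (600 cells/well, HEK293) → 5 h at 37 C/5% CO2 → 23 nL compound in DMSO pinned → 40 h at 37 C → luminescence read at 0, 8, 16, 24, 32, 40 h.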

[2] = qHTS RealTime-Glo MT Cell Viability Assay in HepG2 cells - 8 hour (AID 1224873); also: nearly all actives have a fitted effect of over 55% in size
How it was run: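 HepG2 cells mixed with RealTime-Glo MT reagents (NanoLuc plus cell-permeant prosubstrate) were seeded at 600 cells/well, incubated 5 h at 37 C/5% CO2, then pinned with compounds in DMSO; nonlytic luminescence tracked viability during 40 h treatment.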

[3] = qHTS RealTime-Glo MT Cell Viability Assay in HEK293 cells - 40 hour (AID 1224874); details: RealTime-Glo luminescence; max response: stronger effect = lower value; also: nearly all actives have a fitted effect of over 50% in size
How it was run: (§1)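 Luminescence readout at each listed time point; HEK293, 600 cells/well, RealTime-Glo MT reagent added with cells; compounds pinned (23 nL in DMSO) after 5 h at 37 C; continuous culture at 37 C.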

[4] = A CellTox Green Cytotoxicity Assay to monitor cytotoxicity in HEK293 cells - 24 hour (AID 1224875); also: series mostly up to about 77 µM; nearly all actives have a fitted effect of over 45% in size
How it was run: (§2)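 Read-out: fluorescence of a cell-impermeant cyanine dye staining DNA of dead cells, proportional to cytotoxicity. HEK293, 600 cells/well with reagent, compound (23 nL DMSO) added after 5 h; reads at 0, 8, 16, 24, 32, 40 h.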

[5] = A CellTox Green Cytotoxicity Assay to monitor cytotoxicity in HepG2 cells - 16 hour (AID 1224876); also: nearly all actives have a fitted effect of over 45% in size
How it was run: (§3)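 HepG2, 600 cells/well premixed w/ CellTox Green; 5 h settle, 37 C/5% CO2; pintool cpd add (DMSO); 37 C, 40 h; fluorescence read at 0, 8, 16, 24, 32, 40 h.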

[6] = qHTS RealTime-Glo MT Cell Viability Assay in HepG2 cells - 32 hour (AID 1224877); also: nearly all actives have a fitted effect of over 55% in size; also: potency is read from the fitted curve at half-maximal effect
How it was run: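 Real-time, nonlytic viability: 600 HepG2 cells/well mixed with NanoLuc enzyme plus prosubstrate; 5 h settle, compound (DMSO) added by pintool; luminescence monitored over 40 h at 37 C.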

[7] = A CellTox Green Cytotoxicity Assay to monitor cytotoxicity in HepG2 cells - 40 hour (AID 1224879); also: nearly all actives have a fitted effect of over 40% in size
How it was run: as §3

[8] = qHTS RealTime-Glo MT Cell Viability Assay in HEK293 cells - 0 hour (AID 1224880); also: top concentration of the series differs between compounds; nearly all actives have a fitted effect of over 45% in size
How it was run: as §1

[9] = A CellTox Green Cytotoxicity Assay to monitor cytotoxicity in HEK293 cells - 32 hour (AID 1224881); also: nearly all actives have a fitted effect of over 40% in size
How it was run: as §2

[10] = A CellTox Green Cytotoxicity Assay to monitor cytotoxicity in HepG2 cells - 24 hour (AID 1224878); also: nearly all actives have a fitted effect of over 45% in size
How it was run: as §3
% is scaled to controls: 0 for no effect and ±100 for the full control effect.

CC1=CCC(O)(C(C)C)CC1 (stereo not drawn)
inactive: Potency [1] | outcome [2] | max response [3] 2.79% | outcome [4] | outcome [5] | Potency [6] | Potency [7] | Potency [8] | outcome [9]

CC/C=C\CCOC(C)OCC (stereo not drawn)
inactive: Potency [1] | outcome [2] | max response [3] 3.36% | outcome [4] | outcome [5] | Potency [6] | outcome [10] | Potency [7] | Potency [8] | outcome [9]

NC(=O)Cc1cccc2ccccc12
inactive: Potency [1] | outcome [2] | max response [3] 2.56% | outcome [4] | outcome [5] | Potency [6] | outcome [10] | Potency [7] | Potency [8] | outcome [9]

CCOC(=O)C1=NOC(c2ccccc2)(c2ccccc2)C1
inactive: Potency [1] | outcome [2] | max response [3] 3.23% | outcome [4] | outcome [5] | Potency [6] | outcome [10] | Potency [8] | outcome [9]

COCCOCC(OC)OC
inactive: Potency [1] | outcome [2] | max response [3] -1.01% | outcome [4] | outcome [5] | Potency [6] | outcome [10] | Potency [8] | outcome [9]

CC(=O)Nc1ccc(OCC(O)CNC(C)C)cc1 (stereo not drawn)
inactive: Potency [1] | outcome [2] | max response [3] -1.7% | outcome [4] | outcome [5] | Potency [6] | outcome [10] | outcome [9]

COc1c(N2CCNC(C)C2)c(F)cc2c(=O)c(C(=O)O)cn(C3CC3)c12 (stereo not drawn)
inactive: Potency [1] | outcome [2] | max response [3] 14% | outcome [4] | outcome [5] | Potency [6] | outcome [10] | Potency [8] | outcome [9]

CCCCN1C=CN(C)C1
inactive: activity change, negative = cytotoxicity [1] 5.82% [at 15.8 µM] | viability change, negative = cytotoxic [2] 2.13% [at 15.8 µM] | max response [3] 9.09% | activity change [4] -7.42% [at 15.8 µM] | cytotoxicity increase [5] -14.5% [at 15.8 µM] | activity change, negative = cytotoxic [6] -0.21% [at 15.8 µM] | cytotoxicity [10] -16.6% [at 15.8 µM] | activity change, negative = cytotoxicity [8] 0.0716% [at 15.8 µM] | cytotoxicity increase [9] -9.11% [at 15.8 µM]

CCCCCCCCCCCCSC
inactive: Potency [1] | outcome [2] | max response [3] 0.729% | outcome [4] | outcome [5] | Potency [6] | outcome [10] | Potency [7] | Potency [8] | outcome [9]

NCCCC(N)(C(=O)O)C(F)F (stereo not drawn)
inactive: Potency [1] | outcome [2] | max response [3] 0.24% | outcome [4] | outcome [5] | Potency [6] | Potency [7] | Potency [8] | outcome [9]

CCNC(=O)[C@@H]1CCCN1C(=O)[C@H](CCCN=C(N)N)NC(=O)[C@H](CC(C)C)NC(=O)CNC(=O)[C@H](Cc1ccc(O)cc1)NC(=O)[C@H](CO)NC(=O)[C@H](Cc1c[nH]c2ccccc12)NC(=O)[C@H](Cc1cnc[nH]1)NC(=O)[C@@H]1CCC(=O)N1 ([pGlu]HWSYGLRP-NHEt)
inactive: Potency [1] | outcome [2] | max response [3] 7.73% | outcome [4] | outcome [5] | Potency [6] | outcome [10] | Potency [8]

Cc1ccc(-c2ncc(Cl)cc2-c2ccc(S(C)(=O)=O)cc2)cn1
inactive: Potency [1] | outcome [2] | max response [3] -19.4% | outcome [4] | outcome [5] | Potency [6] | outcome [10] | Potency [8]

CC1=NN(c2cccc(S(=O)(=O)O)c2)C(=O)C1
inactive: Potency [1] | outcome [2] | max response [3] 2.46% | outcome [4] | outcome [5] | Potency [6] | outcome [10] | Potency [8] | outcome [9]

CCCCc1nc(Cl)c(CO)n1Cc1ccc(-c2ccccc2-c2nn[nH]n2)cc1
inactive: Potency [1] | outcome [2] | max response [3] -16.9% | outcome [4] | outcome [5] | Potency [6] | outcome [10] | outcome [9]

O=C1CCCCCCCCCCCCCCO1
inactive: Potency [1] | outcome [2] | max response [3] 0.109% | outcome [4] | outcome [5] | Potency [6] | outcome [10] | Potency [8] | outcome [9]

CC(=O)N1C[C@H](O)C[C@H]1C(=O)O
inactive: Potency [1] | outcome [2] | max response [3] 6.07% | outcome [4] | outcome [5] | Potency [6] | Potency [7] | Potency [8] | outcome [9]

CCCc1ncc(C[n+]2ccccc2C)c(N)n1
inactive: Potency [1] | outcome [2] | max response [3] 6.68% | outcome [4] | outcome [5] | Potency [6] | Potency [7] | Potency [8] | outcome [9]

O=[N+]([O-])c1ccc(/C=N\O)o1
inactive: Potency [1] | outcome [2] | max response [3] 4.52% | outcome [4] | outcome [5] | Potency [6] | outcome [10] | Potency [7] | Potency [8] | outcome [9]

CCO[Si](OCC)(OCC)c1ccccc1
inactive: Potency [1] | outcome [2] | max response [3] 10.1% | outcome [4] | outcome [5] | Potency [6] | outcome [10] | Potency [8]

COc1ccc2cc1Oc1cc3c(cc1OC)CC[N+](C)(C)[C@H]3Cc1ccc(cc1)Oc1c(OC)c(OC)cc3c1[C@@H](C2)[N+](C)(C)CC3
inactive: Potency [1] | outcome [2] | max response [3] -3.12% | outcome [4] | outcome [5] | outcome [10] | Potency [7] | Potency [8] | outcome [9]
active: Potency [6] 21.3 µM

CC(=O)c1cnccn1
inactive: Potency [1] | outcome [2] | max response [3] 3.82% | outcome [4] | outcome [5] | Potency [6] | outcome [10] | Potency [8] | outcome [9]

Cc1ncc([C@@H](CCCCCCc2ccc3c(n2)NCCC3)CC(=O)O)cn1
inactive: Potency [1] | outcome [2] | max response [3] 4.72% | outcome [4] | outcome [5] | Potency [6] | outcome [10] | Potency [7] | Potency [8] | outcome [9]

C[N+]12CCC(CC1)C(OC(=O)C(O)(c1ccccc1)c1ccccc1)C2 (stereo not drawn)
inactive: Potency [1] | outcome [2] | max response [3] 4.99% | outcome [4] | outcome [5] | Potency [6] | outcome [10] | Potency [7] | Potency [8] | outcome [9]

CC(C)C1CCC(O)CC1 (stereo not drawn)
inactive: Potency [1] | outcome [2] | max response [3] 7.59% | outcome [4] | outcome [5] | Potency [6] | outcome [10] | Potency [7] | Potency [8] | outcome [9]

CC1=NS(=O)(=O)c2cc(Cl)ccc2N1
inactive: Potency [1] | outcome [2] | max response [3] 2.07% | outcome [4] | outcome [5] | Potency [6] | outcome [10] | Potency [8]

CCCCCCCCN1CCCC1=O
inactive: Potency [1] | outcome [2] | max response [3] -3.59% | outcome [4] | outcome [5] | Potency [6] | outcome [10] | Potency [8] | outcome [9]

Cc1ccnc(NS(=O)(=O)c2ccc(N)cc2)n1
inactive: Potency [1] | outcome [2] | max response [3] 6.66% | outcome [4] | outcome [5] | Potency [6] | outcome [10] | Potency [7] | Potency [8] | outcome [9]

C[N+]1(C)CCCC(OC(=O)C(O)(c2ccccc2)c2ccccc2)C1 (stereo not drawn)
inactive: Potency [1] | outcome [2] | max response [3] -4.47% | outcome [4] | outcome [5] | Potency [6] | outcome [10] | Potency [8] | outcome [9]

CN1CCC(=C2c3ccccc3CCc3cccnc32)CC1
inactive: Potency [1] | outcome [2] | max response [3] -11% | outcome [4] | outcome [5] | Potency [6] | Potency [8] | outcome [9]

Nc1ccn([C@@H]2O[C@H](CO)[C@@H](O)[C@@H]2O)c(=O)n1
inactive: Potency [1] | outcome [2] | max response [3] 6.05% | outcome [4] | outcome [5] | Potency [6] | Potency [7] | Potency [8] | outcome [9]

O=S(=O)(O)c1cccc2ccccc12
inactive: Potency [1] | outcome [2] | max response [3] 14.6% | outcome [4] | outcome [5] | outcome [10] | Potency [7] | Potency [8] | outcome [9]

CCOc1ccccc1OCC
inactive: Potency [1] | outcome [2] | max response [3] 5.1% | outcome [4] | outcome [5] | Potency [6] | Potency [7] | Potency [8] | outcome [9]

CCCCCCC1CCC(=O)O1 (stereo not drawn)
inactive: Potency [1] | outcome [2] | max response [3] 4.76% | outcome [4] | outcome [5] | Potency [6] | Potency [7] | Potency [8] | outcome [9]

CC(CC=O)CC(C)(C)C (stereo not drawn)
inactive: Potency [1] | outcome [2] | max response [3] -0.119% | outcome [4] | outcome [5] | Potency [6] | Potency [7] | Potency [8] | outcome [9]
